Laboratory results: the supplement of paper PMC11732987, “Enantioselective OTUD7B fragment discovery through chemoproteomics screening and high-throughput optimisation” (Communications Chemistry, 2025)
A number with no mark means an inactive call.

Key:
Assay in all cases: log2 ratio of Biotin-Ahx-Ub-VS probe labelling (compound/DMSO); higher = less target engagement, active = hit call of the paper (q ≤ 0.05, log2 ratio ≤ -1)
Details in all cases: treatment time: 3 h
[1] = compound: ClCC(=O)NC1CCCc2ccccc12
How it was run: (§1)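 For activity-based profiling, 495 µg portions of HEK293T lysate in Tris/CHAPS/IGEPAL buffer with protease inhibitors were treated in triplicate with compound at 50 or 200 µM or with DMSO for 3 h. A 1 h incubation with Biotin-Ahx-Ub-VS (0.5 µM final) followed, then NeutrAvidin enrichment, LysC and trypsin digestion and diaPASEF LC-MS/MS. The compound/DMSO base-two log ratios were averaged from median-normalised label-free quantities using an unpaired t-test. Proteins needed at least 2 unique peptides to be included.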

[2] = compound: ClCC(=O)NC1CCOc2ccc(Cl)cc12
How it was run: as §1

[3] = compound: ClCC(=O)NC1CCSc2ccccc12
How it was run: as §1

[4] = compound: ClCC(=O)N[C@H]1CCCc2ccccc12
How it was run: as §1

[5] = compound: Fc1ccc(N2CCN(c3nc4c(CN(C(CCl)=O)CC4)cn3)CC2)cc1.Cl.Cl
How it was run: as §1

Chain of UniProt Q70EL1 (Q70EL1 whole entry): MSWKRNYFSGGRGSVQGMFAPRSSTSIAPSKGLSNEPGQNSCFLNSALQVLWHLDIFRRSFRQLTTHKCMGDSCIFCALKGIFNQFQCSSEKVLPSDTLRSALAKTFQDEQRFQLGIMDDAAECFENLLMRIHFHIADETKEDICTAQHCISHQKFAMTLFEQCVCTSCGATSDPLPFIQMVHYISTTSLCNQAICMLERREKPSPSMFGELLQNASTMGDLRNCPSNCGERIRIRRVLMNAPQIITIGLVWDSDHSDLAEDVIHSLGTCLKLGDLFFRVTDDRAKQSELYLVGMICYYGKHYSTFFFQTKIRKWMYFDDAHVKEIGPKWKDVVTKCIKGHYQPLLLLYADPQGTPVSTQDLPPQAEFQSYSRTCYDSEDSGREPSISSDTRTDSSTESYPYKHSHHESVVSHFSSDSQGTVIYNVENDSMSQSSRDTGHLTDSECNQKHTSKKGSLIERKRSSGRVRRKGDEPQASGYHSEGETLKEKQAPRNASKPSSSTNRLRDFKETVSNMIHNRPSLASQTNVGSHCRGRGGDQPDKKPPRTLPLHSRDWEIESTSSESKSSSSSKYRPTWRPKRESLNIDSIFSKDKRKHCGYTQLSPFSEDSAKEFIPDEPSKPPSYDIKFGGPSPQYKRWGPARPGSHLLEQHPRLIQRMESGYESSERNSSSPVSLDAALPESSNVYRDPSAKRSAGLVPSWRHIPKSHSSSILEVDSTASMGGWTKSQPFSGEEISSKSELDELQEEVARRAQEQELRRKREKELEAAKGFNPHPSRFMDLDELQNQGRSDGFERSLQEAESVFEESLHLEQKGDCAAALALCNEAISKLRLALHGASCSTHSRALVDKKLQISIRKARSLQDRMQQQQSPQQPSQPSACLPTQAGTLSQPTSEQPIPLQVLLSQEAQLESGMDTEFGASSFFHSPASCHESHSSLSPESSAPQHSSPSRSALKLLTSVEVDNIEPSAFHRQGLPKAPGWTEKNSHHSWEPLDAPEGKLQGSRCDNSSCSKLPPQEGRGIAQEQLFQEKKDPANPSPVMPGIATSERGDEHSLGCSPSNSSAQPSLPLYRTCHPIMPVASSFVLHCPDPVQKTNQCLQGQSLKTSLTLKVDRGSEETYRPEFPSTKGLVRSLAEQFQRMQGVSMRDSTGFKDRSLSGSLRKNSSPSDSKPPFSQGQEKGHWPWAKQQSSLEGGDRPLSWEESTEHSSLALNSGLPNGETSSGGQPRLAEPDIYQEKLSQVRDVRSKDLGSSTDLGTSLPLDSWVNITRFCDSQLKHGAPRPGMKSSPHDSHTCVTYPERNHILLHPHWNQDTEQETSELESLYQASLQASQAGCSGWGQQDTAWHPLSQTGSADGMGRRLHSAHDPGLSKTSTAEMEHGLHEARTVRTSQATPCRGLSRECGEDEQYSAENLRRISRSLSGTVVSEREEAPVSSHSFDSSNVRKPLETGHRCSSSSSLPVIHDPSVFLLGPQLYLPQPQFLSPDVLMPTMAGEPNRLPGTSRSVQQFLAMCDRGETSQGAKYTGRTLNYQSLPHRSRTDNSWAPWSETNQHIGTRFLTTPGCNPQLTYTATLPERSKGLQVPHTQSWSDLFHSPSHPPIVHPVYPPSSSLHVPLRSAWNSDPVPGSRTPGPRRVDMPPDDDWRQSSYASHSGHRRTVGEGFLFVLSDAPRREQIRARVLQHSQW
Chain of UniProt Q70EL2 (Q70EL2 whole entry): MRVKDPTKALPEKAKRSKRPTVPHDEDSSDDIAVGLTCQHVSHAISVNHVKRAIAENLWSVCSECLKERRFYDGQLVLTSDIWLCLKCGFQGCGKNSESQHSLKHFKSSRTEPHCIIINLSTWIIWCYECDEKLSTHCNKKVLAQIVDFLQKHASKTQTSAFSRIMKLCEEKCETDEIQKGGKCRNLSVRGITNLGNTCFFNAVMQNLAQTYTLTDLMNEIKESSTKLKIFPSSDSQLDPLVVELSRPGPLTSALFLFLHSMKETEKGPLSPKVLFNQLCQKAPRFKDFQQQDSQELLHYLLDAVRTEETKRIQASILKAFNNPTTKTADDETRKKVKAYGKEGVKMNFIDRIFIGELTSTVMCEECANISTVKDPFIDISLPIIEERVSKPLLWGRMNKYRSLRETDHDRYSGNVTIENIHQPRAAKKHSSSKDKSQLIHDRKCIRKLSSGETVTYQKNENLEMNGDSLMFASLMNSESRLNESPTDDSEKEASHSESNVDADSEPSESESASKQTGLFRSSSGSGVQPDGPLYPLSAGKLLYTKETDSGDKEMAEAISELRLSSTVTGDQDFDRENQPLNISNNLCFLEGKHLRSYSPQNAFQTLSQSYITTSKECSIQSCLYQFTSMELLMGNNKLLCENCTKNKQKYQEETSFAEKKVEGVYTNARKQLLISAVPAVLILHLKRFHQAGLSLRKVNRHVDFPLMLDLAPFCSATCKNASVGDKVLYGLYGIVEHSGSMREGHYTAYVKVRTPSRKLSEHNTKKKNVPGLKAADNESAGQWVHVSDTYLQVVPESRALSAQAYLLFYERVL
Chain of UniProt Q8TE49 (Q8TE49 whole entry): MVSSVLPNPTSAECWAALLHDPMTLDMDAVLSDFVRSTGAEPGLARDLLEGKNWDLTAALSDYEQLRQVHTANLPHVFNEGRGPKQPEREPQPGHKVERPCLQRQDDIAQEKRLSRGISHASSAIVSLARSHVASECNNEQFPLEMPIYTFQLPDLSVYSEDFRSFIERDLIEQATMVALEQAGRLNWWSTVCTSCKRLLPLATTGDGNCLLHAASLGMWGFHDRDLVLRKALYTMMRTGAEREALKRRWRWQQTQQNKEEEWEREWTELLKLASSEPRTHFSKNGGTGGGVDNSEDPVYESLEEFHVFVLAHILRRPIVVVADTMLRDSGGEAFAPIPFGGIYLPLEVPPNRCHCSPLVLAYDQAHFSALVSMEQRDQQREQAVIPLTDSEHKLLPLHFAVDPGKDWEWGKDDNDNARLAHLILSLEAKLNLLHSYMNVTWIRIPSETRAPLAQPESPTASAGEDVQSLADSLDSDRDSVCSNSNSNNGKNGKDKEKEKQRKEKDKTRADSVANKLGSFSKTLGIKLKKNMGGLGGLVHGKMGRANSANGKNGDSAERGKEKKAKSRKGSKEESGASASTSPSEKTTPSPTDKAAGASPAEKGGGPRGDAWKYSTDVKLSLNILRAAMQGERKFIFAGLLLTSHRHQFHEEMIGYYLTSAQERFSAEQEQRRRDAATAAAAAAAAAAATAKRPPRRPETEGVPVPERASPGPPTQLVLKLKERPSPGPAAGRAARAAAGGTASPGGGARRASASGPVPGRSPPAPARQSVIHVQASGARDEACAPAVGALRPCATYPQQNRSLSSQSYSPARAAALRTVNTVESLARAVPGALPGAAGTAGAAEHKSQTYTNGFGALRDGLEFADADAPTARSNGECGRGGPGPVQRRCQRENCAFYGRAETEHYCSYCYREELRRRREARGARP
Chain of UniProt Q9P275 (Q9P275 whole entry): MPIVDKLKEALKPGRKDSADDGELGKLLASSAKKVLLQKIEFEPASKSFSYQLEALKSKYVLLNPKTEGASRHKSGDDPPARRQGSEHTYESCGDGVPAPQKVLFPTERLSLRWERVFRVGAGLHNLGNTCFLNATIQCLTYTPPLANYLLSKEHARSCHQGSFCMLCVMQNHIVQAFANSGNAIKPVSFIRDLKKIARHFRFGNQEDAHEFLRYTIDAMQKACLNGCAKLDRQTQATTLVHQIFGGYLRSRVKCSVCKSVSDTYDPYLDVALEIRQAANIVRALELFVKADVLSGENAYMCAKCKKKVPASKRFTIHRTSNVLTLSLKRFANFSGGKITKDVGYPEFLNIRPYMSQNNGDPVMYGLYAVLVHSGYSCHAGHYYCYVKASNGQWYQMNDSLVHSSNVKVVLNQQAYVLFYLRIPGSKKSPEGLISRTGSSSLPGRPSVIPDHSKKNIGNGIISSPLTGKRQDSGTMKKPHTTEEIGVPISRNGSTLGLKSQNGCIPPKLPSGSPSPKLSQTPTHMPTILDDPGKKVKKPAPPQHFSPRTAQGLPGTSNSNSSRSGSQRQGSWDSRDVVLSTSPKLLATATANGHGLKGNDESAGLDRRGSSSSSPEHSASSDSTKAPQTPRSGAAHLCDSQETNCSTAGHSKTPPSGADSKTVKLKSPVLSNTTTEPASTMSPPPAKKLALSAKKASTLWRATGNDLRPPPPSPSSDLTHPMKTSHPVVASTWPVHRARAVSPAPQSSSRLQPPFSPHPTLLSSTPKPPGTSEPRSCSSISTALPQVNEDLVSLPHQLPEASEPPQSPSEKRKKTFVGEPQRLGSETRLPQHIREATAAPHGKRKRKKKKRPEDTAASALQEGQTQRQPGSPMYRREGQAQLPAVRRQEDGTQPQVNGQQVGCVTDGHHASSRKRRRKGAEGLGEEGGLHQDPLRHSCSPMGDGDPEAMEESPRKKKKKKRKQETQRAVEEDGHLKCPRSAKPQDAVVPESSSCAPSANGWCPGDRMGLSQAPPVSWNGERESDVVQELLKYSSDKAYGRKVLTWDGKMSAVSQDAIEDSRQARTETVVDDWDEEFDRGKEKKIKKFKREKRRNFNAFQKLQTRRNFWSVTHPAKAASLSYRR
Chain of UniProt Q53GS9 (Q53GS9 whole entry): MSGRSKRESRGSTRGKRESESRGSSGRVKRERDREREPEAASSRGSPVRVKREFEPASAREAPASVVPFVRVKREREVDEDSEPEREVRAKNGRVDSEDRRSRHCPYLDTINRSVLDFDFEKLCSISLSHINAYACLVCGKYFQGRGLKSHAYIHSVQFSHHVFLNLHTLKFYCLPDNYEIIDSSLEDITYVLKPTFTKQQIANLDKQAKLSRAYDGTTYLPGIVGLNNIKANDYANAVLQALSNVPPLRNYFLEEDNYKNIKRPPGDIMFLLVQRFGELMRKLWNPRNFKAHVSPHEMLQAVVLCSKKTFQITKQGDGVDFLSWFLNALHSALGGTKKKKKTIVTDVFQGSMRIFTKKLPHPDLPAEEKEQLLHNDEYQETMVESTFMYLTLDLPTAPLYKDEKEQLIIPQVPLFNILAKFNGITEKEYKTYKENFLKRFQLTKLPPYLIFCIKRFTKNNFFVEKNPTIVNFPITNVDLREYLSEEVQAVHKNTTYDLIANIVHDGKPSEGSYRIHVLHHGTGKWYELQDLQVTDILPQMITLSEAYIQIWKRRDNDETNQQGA

Target | log2 ratio of Biotin-Ahx-Ub-VS probe labelling ([1]; compound concentration: 50uM) | log2 ratio of Biotin-Ahx-Ub-VS probe labelling ([1]; compound concentration: 200uM) | log2 ratio of Biotin-Ahx-Ub-VS probe labelling ([2]; compound concentration: 50uM) | log2 ratio of Biotin-Ahx-Ub-VS probe labelling ([2]; compound concentration: 200uM) | log2 ratio of Biotin-Ahx-Ub-VS probe labelling ([3]; compound concentration: 50uM) | log2 ratio of Biotin-Ahx-Ub-VS probe labelling ([3]; compound concentration: 200uM) | log2 ratio of Biotin-Ahx-Ub-VS probe labelling ([4]; compound concentration: 50uM) | log2 ratio of Biotin-Ahx-Ub-VS probe labelling ([4]; compound concentration: 200uM) | log2 ratio of Biotin-Ahx-Ub-VS probe labelling ([5]; compound concentration: 50uM) | log2 ratio of Biotin-Ahx-Ub-VS probe labelling ([5]; compound concentration: 200uM)
USP54 (UniProt Q70EL1) | -0.548 | 0.0905 | 0.326 | 0.176 | 0.0467 | 0.0947 | -1.58 (active) | -0.206 | -0.663 | 0.547
UniProt Q9UGI0 | -0.0757 | -0.346 | -0.41 | -0.0672 | -0.265 | -0.226 | -0.182 | -0.337 | -0.0659 | -0.664
YOD1 (UniProt Q5VVQ6) | -0.158 | 0.159 | -0.167 | -0.318 | 0.161 | -0.174 | 0.362 | -0.265 | 0.0837 | -0.394
UCHL1 (UniProt P09936) | -0.0609 | 0.151 | -0.516 | -0.228 | 0.0655 | -0.146 | -0.0596 | -0.223 | 0.0885 | -0.474
EIF3H (UniProt O15372) | -0.0316 | -0.379 | -0.141 | -0.0932 | -0.0985 | -0.00068 | -0.109 | 0.0728 | 0.0328 | -0.126
USP5 (UniProt P45974) | 0.0451 | 0.134 | 0.0362 | -0.0604 | 0.236 | -0.0467 | 0.0744 | -0.095 | 0.22 | -0.287
VCPIP1 (UniProt Q96JH7) | -0.592 | -1.1 (active) | -0.668 | -0.836 | -0.427 | -1.2 (active) | -0.287 | -0.962 | -0.145 | -0.737
USP24 (UniProt Q9UPU5) | -0.0627 | -0.259 | -0.0337 | -0.691 | 0.0214 | -0.445 | 0.184 | -0.614 | -0.726 | -2.07 (active)
ALG13 (UniProt Q9NP73) | 0.298 | 0.114 | 0.599 | 0.0386 | 0.273 | -0.0598 | 0.244 | 0.344 | 0.0824 | 0.24
USP8 (UniProt P40818) | -0.193 | -0.0275 | -0.286 | -0.268 | 0.0453 | -0.166 | -0.0844 | -0.245 | -0.136 | -0.61
USP14 (UniProt P54578) | -0.364 | 0.154 | -0.397 | -0.0189 | -0.186 | -0.179 | 0.115 | -0.537 | 0.108 | -0.424
UniProt Q5T2D3 | -0.177 | 0.0818 | -0.361 | -0.177 | -0.0329 | -0.156 | -0.0344 | -0.199 | -0.00755 | -0.416
USP36 (UniProt Q9P275) | 0.0611 | 0.171 | -0.00761 | -0.088 | 0.158 | 0.1 | -0.0619 | -0.0962 | -0.181 | -0.183
USP28 (UniProt Q96RU2) | -0.263 | -0.626 | -0.164 | -0.586 | -0.108 | -0.622 | -0.259 | -0.947 | -0.134 | -1.12 (active)
BAP1 (UniProt Q92560) | -0.474 | -1.23 (active) | -1.05 (active) | -2.38 (active) | -0.619 | -2.44 (active) | -0.684 | -1.69 (active) | -0.262 | -1.91 (active)
UniProt Q70EL2 | 0.0142 | -0.673 | -0.00989 | -0.0714 | 0.0879 | 0.0524 | 0.0625 | -0.323 | -0.414 | -0.995
USP48 (UniProt Q86UV5) | 0.13 | 0.0439 | -0.0252 | -0.167 | 0.207 | -0.0233 | -0.00252 | -0.144 | -0.0747 | -0.125
UniProt Q8TE49 | -1.68 (active) | -2.58 (active) | -0.472 | -2.17 (active) | -0.368 | -2.26 (active) | -2.07 (active) | -2.92 (active) | -0.151 | -1.37 (active)
USP7 (UniProt Q93009) | -0.0886 | -0.205 | -0.182 | -0.301 | 0.0569 | -0.25 | 0.0324 | -0.432 | -0.507 | -1.83 (active)
OTUD6B (UniProt Q8N6M0) | -0.12 | -0.0737 | -0.248 | -0.361 | 0.0363 | -0.296 | -0.00611 | -0.364 | -0.105 | -1.28 (active)
USP39 (UniProt Q53GS9) | -0.167 | -0.109 | -0.269 | -0.2 | -0.0242 | -0.138 | 0.0198 | -0.0406 | 0.0915 | -0.109
USP42 (UniProt Q9H9J4) | 0.113 | 0.286 | -0.00469 | 0.132 | 0.137 | 0.26 | -0.0967 | 0.0714 | -0.0766 | 0.241
MINDY4 (UniProt Q4G0A6) | 0.639 | -0.0583 | -0.0698 | 0.0712 | 0.832 | -0.691 | 0.216 | 0.204 | 0.258 | 0.516
ATXN3 (UniProt P54252) | -0.0534 | -0.164 | -0.0955 | -0.25 | 0.24 | -0.293 | -0.316 | -0.596 | -0.648 | -2.72 (active)
